# According to the supplement of paper PMC6555819:
# How the values were obtained:
# Test in all cases: PBM binding z-score (relative to random genomic background probes); higher = stronger binding; sequences stand for … in GC…GCGATTGACAGCGTAGAATGAAGG
# [1] = system: PPARg:RXRa DBDmut IVT, anti-RXR (DBD mutation: RXRa K156A/R161A, NR concentration 270 nM, RXRa partner concentration 90 nM)
# Outline: (§1)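 Random background probes are the reference for binding z-scores. These scores derive from regression-normalized fluorescence on custom Agilent 4×180K protein-binding microarrays incubated 1 h with ligand-free nuclear receptor dimers. Binding was detected with antibodies against each partner (one per run).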
# [2] = system: PPARg:RXRa IVT, anti-PPARg (NR concentration 270 nM, RXRa partner concentration 90 nM)
# Outline: as §1
# [3] = system: PPARg DBDmut:RXRa IVT, anti-PPARg (DBD mutation: PPARg1 K132A/R137A, NR concentration 270 nM, RXRa partner concentration 90 nM)
# Outline: as §1
# [4] = system: PPARg DBDmut IVT, anti-PPARg (DBD mutation: PPARg1 K132A/R137A, NR concentration 270 nM)
# Outline: as §1
# [5] = system: PPARg homodimer (NR concentration 180 nM)
# Outline: as §1
# [6] = system: PXR:RXRa (NR concentration 270 nM, RXRa partner concentration 90 nM)
# Outline: as §1
# [7] = system: PXR homodimer (NR concentration 270 nM)
# Outline: as §1
# [8] = system: RARa:RXR (NR concentration 270 nM, RXRa partner concentration 90 nM)
# Outline: as §1
# [9] = system: RARa homodimer (NR concentration 270 nM)
# Outline: as §1
# [10] = system: RARb:RXRa (NR concentration 270 nM, RXRa partner concentration 90 nM)
# Outline: as §1
# [11] = system: RARb homodimer (NR concentration 270 nM)
# Outline: as §1
# [12] = system: RARg:RXRa (NR concentration 270 nM, RXRa partner concentration 90 nM)
# Outline: as §1
# [13] = system: RARg homodimer (NR concentration 270 nM)
# Outline: as §1
# [14] = system: RXRa DBDmut IVT, anti-RXR (DBD mutation: RXRa K156A/R161A, NR concentration 90 nM)
# Outline: as §1
# [15] = system: RXRa homodimer (NR concentration 180 nM)
# Outline: as §1
# [16] = system: THRa:RXRa (NR concentration 90 nM, RXRa partner concentration 90 nM)
# Outline: as §1
# [17] = system: THRa homodimer (NR concentration 90 nM)
# Outline: as §1
# [18] = system: VDR homodimer (NR concentration 270 nM)
# Outline: as §1
Sequence,PBM binding z-score [1],PBM binding z-score [2],PBM binding z-score [3],PBM binding z-score [4],PBM binding z-score [5],PBM binding z-score [6],PBM binding z-score [7],PBM binding z-score [8],PBM binding z-score [9],PBM binding z-score [10],PBM binding z-score [11],PBM binding z-score [12],PBM binding z-score [13],PBM binding z-score [14],PBM binding z-score [15],PBM binding z-score [16],PBM binding z-score [17],PBM binding z-score [18]
CCTATTAGTTGACCATAAGGGCATCCGAAGCTCG,0.225,0.238,0.764,0.611,0.73,0.903,1,0.903,1.97,1.37,1.78,1.12,1.02,0.721,0.568,1.89,1.35,1.26
GCTAGCAGGCCATTAGGGTCACTCAATGACGGGC,1.02,1.61,-0.521,-1.36,0.4,2.86,1.38,2.85,-0.0554,2.42,2.83,2.53,2.08,0.0923,2.42,3.37,2.03,1.91
ACTAGCAGACCAAGTTTGGGTCACTCAAACAAAG,-0.311,0.415,-0.191,-0.505,-0.222,0.6,-0.393,1.12,-0.119,0.992,1.57,0.911,0.702,-0.0274,0.79,1.98,0.78,0.00842
CCTTACGGATCACGAGGTTATAGCACGACGAGCG,0.221,0.106,-0.412,0.232,1.02,1.02,0.695,1.36,0.995,0.621,1.15,0.741,0.714,0.575,1.62,1.52,1.08,1.06
CCAGACAGGTGAGAAGATAACTCAGCCTCGATTA,0.896,0.216,-0.0942,-0.455,0.364,0.081,0.476,0.117,0.792,0.241,-0.0712,0.21,0.586,0.0832,0.262,-0.0838,-0.477,-0.188
CGAACTAGGACAAGGACAGTGAATCTCCGCACGC,5.04,3.15,0.0656,0.471,0.000634,-0.249,-0.177,0.0939,-0.389,0.708,0.532,0.083,0.606,0.343,0.0441,1.8,1.32,0.0217
CGTCAAAGTTCGACTAAGGTAACGTAAAGCACGC,0.0158,0.996,-0.0779,-0.2,1,2.49,0.543,1.92,0.582,2.49,1.77,2.14,1.99,2.97,1.5,4.99,1.58,1.03
ATACCGAGGTGATCGTGAGGTCGTTGATACTAAC,0.567,1.31,0.104,1,0.847,3.62,1.35,2.39,-0.522,1.4,1.77,2.74,0.682,0.849,1.91,3.52,2.44,2.85
CAGCCTAGGTCAGGGTCAGTATAGGAGGAACGTT,1.2,2.57,0.511,-0.598,1.63,2.38,0.127,3.04,0.15,4.31,4.16,4.27,4.84,0.854,3.67,3.39,1.53,1.31
AGAATGAGCTTATTAAGATCAGGGAATTGCGGTC,-0.544,-0.262,0.296,0.244,-0.453,-0.238,-0.13,-0.065,-0.11,-0.496,-0.66,-0.341,-0.0554,-0.496,-0.0846,-0.273,-0.456,-0.554
ACTAGCAGGCCAAGTTTGGGTCAGTCAAACAAAG,0.456,0.754,-0.643,-0.95,-0.103,0.0962,-0.463,0.649,-0.408,1.21,1.85,1.65,0.925,-0.416,0.0586,1.62,0.427,-0.265
CGAACTAGGTCAAGGACAGTGACTCTCCGCACGC,8.38,8.3,1.83,0.467,1.66,1.37,-0.264,2.54,0.541,3.95,3.26,3.85,4.74,1.45,2.69,3.31,2.26,0.341
CCGATTGGGGCATAAGGTTACCATAAGCCAGCCC,1.21,1.53,-1.1,-1.31,0.682,0.17,-0.12,1.42,-0.579,1.66,1.76,1.79,1.12,0.0114,1.14,2.16,1.14,-0.374
ATCTCTAGGTAAGAGTCAGTTCAGTGAAGAACGC,1.76,1.41,0.489,0.902,1.16,0.741,1.13,0.349,1.11,0.454,0.813,0.338,0.332,0.262,0.0582,0.853,0.649,0.916
CAAACTAGGTCAAAGGTCCAAGTCGAGCCAACCA,8.79,8.36,1.57,1.19,3.75,3.24,0.0421,5.03,0.553,4.19,3.54,4.98,5.05,2.31,5.69,3.15,0.728,1.77
ATATGTAGGTTATCGGGTCATTCGGTTTGCGCAT,7.54,7.29,1.79,2.8,2.29,3.5,5.62,3.42,1.12,2.45,2.88,3.2,2.3,1.52,3.53,3.28,2.94,4.19
GGAACGAGGGCAAGTTGACAGCAGAGTTTGATGG,4.05,3,-0.195,-0.654,0.481,0.693,0.641,0.4,-0.316,2.51,1.76,1.71,2.41,2.46,1.16,1.17,-0.0541,1.42
CGTCCAAGGTCAGAAAGGTCAGTGAATGCCGAGT,1.91,3.14,-0.203,-0.0818,3.94,6.06,10.7,5.92,3.03,5.34,5.58,6.18,6.89,3,5.59,4.14,2.3,4.66
CGTCCAAGGTCAAGGTCGGTGAAAGAGACTCGAA,3.16,4.02,-0.058,-0.563,2.86,4.31,0.887,5.05,0.962,5.34,4.27,6.3,6.78,3.67,5.99,4.11,2.88,2.44
TCTATTAGTTGATTAGTGCAACCGAAACAGCGGA,1.81,0.352,1.1,1.5,0.86,0.603,0.441,0.464,1.06,0.332,0.0135,0.467,0.362,0.964,0.333,0.158,0.00829,0.654
GCATATATGTAATACAAGGTGAAAGTCCGATTGT,1.6,1.75,0.651,0.705,0.207,0.156,0.0966,1.35,0.0285,0.445,0.691,0.257,0.615,0.612,0.52,2.79,1.14,-0.0295
TCTAGCAGACCAGAGGGTCACTCAAGAGGTACGG,0.667,-0.0326,-0.965,-2.06,0.364,1.38,-0.694,1.85,-0.734,1.81,2.18,1.95,1.42,-0.0475,2.19,1.43,-0.387,0.415
CGAGCTAGGTCATCCAGGACAGTGAATACATTGA,3.44,3.06,0.0496,-0.51,1.51,1.88,0.935,2.15,0.298,3.85,3.01,3.93,4.72,1.97,2.89,3.48,1.79,1.91
CCTTTCGGGTCAAGGTTATAGCACGGGTGGTACG,1.96,3.48,0.691,0.648,2.93,3.67,0.171,4.51,0.494,4.3,3.76,5.07,5.07,2.03,5.56,3.97,3.16,1.97
AGAATGAGGTTATACGTAGATCAGGCAAGAAAGT,3.76,2.33,1.04,0.362,0.366,1.01,0.159,1.51,0.831,1.29,0.646,1.78,1.11,1.62,2.14,2.26,0.402,0.719
CCTATTGGTTGACCATAAGGGCAACCGAAGCTCG,-1.11,0.135,-0.489,-1.22,0.0166,0.326,-0.293,0.774,-0.166,1.26,1.47,0.997,0.631,-0.724,0.512,1.62,0.504,-0.166
GCTATTAGTTGAAAGGGCAACCGAATGATTCTCG,0.456,1.11,0.0571,0.432,1.15,0.708,0.108,1.38,0.652,2,2.09,1.26,1.37,0.972,1.21,0.664,-0.209,0.624
TCATATAGGTAAAGGTGAAAGTGGAACGATATGA,3.98,4.19,1.25,1.26,1.46,1.17,0.224,2.26,0.548,2.13,1.44,1.71,1.52,0.597,2.41,1.36,-0.306,-0.115
CCTGCTAGCTCATGGTCAGCTAATCTACAGTATG,0.183,-0.609,-0.471,-0.109,-0.356,-0.641,-0.376,-0.681,-0.182,-0.0065,-0.424,-0.342,-0.0465,-0.0856,-0.437,-0.44,-0.771,-0.81
